Measured values reported in PubChem BioAssay (NCI).
Compounds without any hit were thinned out: in the full panel of roughly 83,000, 20% have a hit.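 For each line, cells grew in 96-well plates with the test compound present at a single concentration for 48 hours.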 Active and inactive are the calls of the source. How the source made its calls: active means growth percent below 10; inactive means the rest.

Each compound was assayed on MCF7 breast (assay: NCI-60 one-dose screen, 48 h (100 = growth as untreated, 0 = no growth, -100 = all killed)). Conditions: 10 µM.

SMILES | growth
COc1ccc(C2CC(c3ccc(N(C)C)cc3)=NN2c2ccc(S(N)(=O)=O)cc2)cc1 (stereo not given) | 20.5% (inactive)
COc1ccc(-c2nc(-c3nc4ccc(OC)cc4[nH]3)cc3c2[nH]c2ccccc23)cc1 | 31.8% (inactive)
COc1cc(C(=O)N2CCN(c3ccccc3OC)CC2)c(N)cc1OCCCN1CCN(c2ccccc2OC)CC1 | 96% (inactive)
COc1cc(-c2nc(Nc3nc4ccccc4s3)[nH]c(=O)c2C#N)cc(OC)c1O | 95.7% (inactive)
ClCC#CCSc1ncnc2c1ncn2CC#CCCl | 20.2% (inactive)
Cc1ccc(S(=O)(=O)Oc2ccc3c4c(c(=O)oc3c2)CCCCC4)cc1 | 50.5% (inactive)
O=C1Nc2ccccc2C1=NC1CCCCC1 | 98% (inactive)
O=c1cc(-c2ccccc2)[nH]n1-c1nc2ccccc2[nH]1 | 42.7% (inactive)
COc1ccc(-c2nc3sc(-c4ccccc4)c(-c4ccccc4)n3c2/C=C/C(=O)c2ccccn2)cc1 | 62% (inactive)
CC(C)C[C@H](NC(=O)[C@H](Cc1cccc2ccccc12)NS(=O)(=O)c1cccc2cccnc12)B(O)O | 9.94% (active)
NC(=S)N=Nc1c(O)c2ccccc2c2ccccc12 | 24.5% (inactive)
CCN(CC)CCSCCCNc1c2ccc(Cl)cc2nc2ccc(OC)cc12 | -33% (active)
Cc1cccc(NC2=C(C#N)C(=O)NC3(CCCC3)S2)c1 | 89.8% (inactive)
c1ccc2c(-c3nc(N4CCOCC4)c4c5c(sc4n3)CCCCCC5)cccc2c1 | 91.8% (inactive)
COC(=O)[C@@H]1[C@H](O)[C@H](C)[C@H](O)[C@@](C)(O)/C=C\C=C(C)C(=O)Nc2c(C)c(OC(C)=O)c3c(c2O)C(=O)C(C)=C2OCOC(=C23)C(C)=C[C@@](C)(O)[C@H](O)[C@@H](C)[C@H]1OC(C)=O | 114% (inactive)
